From PubChem BioAssay
KLK7 zymogen act: proKLK7 (human) activation, primary screen | AID 652039 | 0.9% of 370,000 active | activation, % at 7 µM | purified proKLK7, EDANS-DABCYL substrate fluorescence; 100% is mature enzyme control, 0% vehicle;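 active = activation above the mean of all tested compounds plus 3 SD, computed per campaign excluding outliers beyond control limits, cut at about 13% in these data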
LEDGF integ inh: blocks HIV-1 LEDGF/p75-dependent DNA integration; TR-FRET IN-LEDGF/p75 DNA integration, Eu/Cy5; inhibition, % at 3.7 µM; 0.64% of 370,000 active;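 active = inhibition above the screen-wide mean plus 3 SD, cut at about 13% in these data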;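 note: signal is the Cy5 over europium emission ratio at 671 and 618 nm; 0% = plate median of compound wells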
MBD2 DNA inh: inhibitors of human MBD2 binding to methylated oligonucleotide; AID 686964; inhibition, % at 4.4 µM; TR-FRET; Q9UBB5; 0.31% of 370,000 active; in the data active = inhibition above about 13%
Rin1 Abl inh: inhibitors of human Rin1-Abl protein interaction; TR-FRET Rin1/Abl binding, biochemical; inhibition, % at 7.35 µM; 0.4% of 360,000 active; AID 588664; in the data active = inhibition above about 5%, passing the limit was not always enough
Neddylation inh: cullin neddylation inhibition; P61081+Q13564; TR-FRET cullin neddylation, biochemical; calls only at 25 µM; 0.58% of 360,000 active; in the data active = inhibition above about 36%
UHRF1 MBD2 ctr: UHRF1 methyl-DNA binding inhibition; Q96T88; UHRF1 binding to methylated oligo, TR-FRET; inhibition, % at 4.4 µM; 0.75% of 370,000 active; AID 687016; in the data active = inhibition above about 21%;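 note: UHRF1 SRA domain binding a hemimethylated CpG hairpin DNA probe; 0% = median of test compound wells and 100% = reference inhibitor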
Target sequence (Q96T88 whole entry, looked up, the tested form may be a part): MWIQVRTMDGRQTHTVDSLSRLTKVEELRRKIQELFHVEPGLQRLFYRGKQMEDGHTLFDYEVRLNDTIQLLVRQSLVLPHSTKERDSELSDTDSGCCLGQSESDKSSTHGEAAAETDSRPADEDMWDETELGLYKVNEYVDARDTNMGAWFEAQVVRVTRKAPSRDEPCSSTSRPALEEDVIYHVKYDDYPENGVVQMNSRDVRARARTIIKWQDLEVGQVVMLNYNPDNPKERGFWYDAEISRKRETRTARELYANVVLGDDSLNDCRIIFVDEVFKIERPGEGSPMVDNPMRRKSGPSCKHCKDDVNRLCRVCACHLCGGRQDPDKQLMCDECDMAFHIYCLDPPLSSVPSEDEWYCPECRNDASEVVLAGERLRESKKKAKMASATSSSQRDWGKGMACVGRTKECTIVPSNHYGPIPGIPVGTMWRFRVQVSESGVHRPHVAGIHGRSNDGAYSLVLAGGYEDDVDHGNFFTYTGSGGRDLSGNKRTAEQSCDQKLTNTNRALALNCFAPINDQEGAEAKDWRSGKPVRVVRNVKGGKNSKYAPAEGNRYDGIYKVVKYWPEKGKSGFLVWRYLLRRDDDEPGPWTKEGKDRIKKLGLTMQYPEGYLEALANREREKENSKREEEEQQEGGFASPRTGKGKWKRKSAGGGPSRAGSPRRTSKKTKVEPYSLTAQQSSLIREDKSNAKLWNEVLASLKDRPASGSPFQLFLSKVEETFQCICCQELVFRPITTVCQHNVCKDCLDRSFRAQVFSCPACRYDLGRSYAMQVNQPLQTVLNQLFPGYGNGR
Numbers without * were called inactive; i = inactive; · = no result given; + = active, no number. A selection: hits, their analogues and other compounds. The true share with any hit is near 3.1%.

SMILES	KLK7 zymogen act	LEDGF integ inh	MBD2 DNA inh	Rin1 Abl inh	Neddylation inh	UHRF1 MBD2 ctr
CCCCN(C)C(=O)CNc1nnnn1-c1ccccc1	-1	-3	0	·	·	0
Cc1ccccc1SC1CCN(C(=O)C2CCC(=O)N(C3CC3)C2)CC1 (stereo not drawn)	0	-7	-8	1	i	-3
Cc1ccc(-c2csc(N3CCN(c4cc5c(cc4Cl)nc(C)n5CCN4CCCCC4)CC3)n2)cc1	0	-1	0	6	i	-1
Cc1ccccc1NC(=O)[C@@H]1CCCN1S(=O)(=O)c1cccc2cccnc12	·	4	5	·	·	-4
O=C(CCNC(=O)c1ccccc1Cl)NNC(=O)c1ccccc1O	-6	-11	3	0	i	34*
CC1(C)N([O-])c2cc([N+](=O)[O-])ccc2[N+]1=O	0	21*	-10	·	·	7
Cc1cccc(OCC(=O)N(Cc2nnc(-c3ccccc3Cl)o2)C2CC2)c1	0	-8	-2	-2	i	68*
CCn1nnc(NC(=O)c2ccco2)n1	0	-7	1	1	i	1
O=C(CC1C(=O)NCCN1C/C=C/c1ccccc1)NCCc1ccncc1 (stereo not drawn)	0	0	10	-2	i	23*
CCOC(=O)c1cccc(N2C(=O)Nc3ccccc3N2O)c1	0	1	3	1	i	23*
CCc1ccc(S(=O)(=O)Nc2ccc(-c3ccc4nnc(C)n4n3)cc2)s1	0	-3	-1	2	i	-1
Cc1ccc(C(=O)Nc2nc(-c3cc(Cl)sc3Cl)cs2)cc1	1	-2	8	1	i	23*
C[C@@H]1C=C(C(=O)O)O[C@H](OCc2ccc(CO)cc2)C1	0	1	0	0	i	55*
CC1=CC(=O)N(c2cccc3c(N4C(=O)C=C(C)C4=O)cccc23)C1=O	-1	7	15*	1	i	23*
COc1ccc(Oc2c(C)oc3c(CN4CCOCC4)c(O)ccc3c2=O)cc1	7	1	-1	0	·	-1
CCOC(=O)c1cnc2ccccc2c1Nc1ccc(C(=O)O)cc1	-1	-1	3	-3	i	26*
O=C(Nc1ccc2c(c1)CCCN2C(=O)c1ccccc1)c1ccccc1	0	0	-3	-3	i	-2
CN(C)CCCOc1ccc2c(c1)Sc1ccccc1CC2=O	5	-2	-3	-3	i	-2
CCOc1ccc2[nH]c3c(NCCO)ncnc3c2c1	-1	-8	1	0	·	0
COc1ccc(CCNC(=O)c2c(N)[nH]c(C(=O)c3ccccc3)c2-c2ccc(N(C)C)cc2)cc1	·	1	0	·	·	3
Oc1ccc(/C=N/NC(=S)Nc2cccnc2)c(O)c1	-6	-8	-5	-4	i	-13
COc1ccc(Cc2c(-c3ccc(OC)c(OC)c3)nc3ccc(C)cn23)c(C)c1	-2	-1	7	-1	i	24*
CCC(=O)Nc1nnc(S(=O)(=O)N(C)Cc2ccco2)s1	0	-1	-3	7	i	21*
O=C1OC(c2cc(Br)c(O)c(Br)c2)c2ccccc21 (stereo not drawn)	-1	0	9	7	i	7
CCNC(=S)Nc1ccc(C)c(Cl)c1	-1	0	1	2	i	25*
SMILES	KLK7 zymogen act	LEDGF integ inh	MBD2 DNA inh	Rin1 Abl inh	Neddylation inh	UHRF1 MBD2 ctr
O=C(Nc1nncs1)c1cccnc1Cl	1	-1	10	-2	i	25*
Cc1oc(-c2ccc(F)cc2)cc1-c1nn2c(-c3ccoc3C)nnc2s1	0	38*	14*	1	i	40*
CN1Cc2sc(NC(=S)NC(=O)c3ccccc3)c(C#N)c2CC1(C)C	2	-9	21*	·	·	29*
COCc1cc(C)nc2sc(C(=O)Nc3nccs3)c(N)c12	4	4	-4	0	·	1
O=C(Nc1ccc(N2CCOCC2)c2nonc12)C1CCCC1	0	6	-8	-8	i	-18
Cc1onc(-c2ccccc2)c1CNC(=O)Nc1ccccc1	0	0	1	-3	i	13
C[C@H](NC(=O)c1nc[nH]c1C(=O)N1CCc2ccccc2C1)C(=O)OCc1ccccc1	1	3	-5	1	i	-8
Nc1ccccc1C(=O)N/N=C1\C2CN3CCN(C2)CC1(c1ccccc1)C3	3	-1	0	0	·	0
CC(C)CNc1ccc2c(c1)OC[C@H](CC(C)C)NS2(=O)=O	0	3	0	·	·	1
C(CCN1CCOCC1)CN1CCOCC1	0	-3	1	-2	i	2
COc1cc(C(=O)NNC(=O)c2ccc(NC(=O)C(C)(C)C)cc2)cc(OC)c1OC	0	-4	4	1	i	32*
Cc1ccc(S(=O)(=O)/N=C2/NC(=O)/C(=C\c3cc(Br)cc(Br)c3O)S2)cc1	·	·	·	-1	i	·
Cc1cc(C)n2cc(CSc3nnc(N)s3)nc2n1	1	9	7	0	i	22*
CC(CN1CCCCC1)C(=O)NN (stereo not drawn)	-1	3	4	2	i	21*
COc1cc(/C=N/NC(=O)Nc2ccccc2)ccc1OC(C)=O	0	2	-2	-2	i	-2
